{
  "source": "PubChem BioAssay AID2284365",
  "about": "(EPA ToxCast)",
  "note": "Calls of active or inactive are those of the source. Rule for the calls: active = hit-call score of the fitted dose curve at least 0.9, where 1 is the maximum; inactive = score below 0.9.",
  "data": [
    {"assay": "CCTE_Mundy_HCI_iCellGABA_NOG_NeuronCount: CCTE's Neurite Outgrowth Assay in iCellGABA cells for Neuron Count, Mundy Lab", "protocol": "CCTE_Mundy_HCI_iCellGABA_NOG is a multiplexed, cell-based-readout assay that uses iCell GABANeurons from FUJIFILM Cellular Dynamics, Inc. (FCDI), human GABAergic enriched neurons derived from induced pluripotent stem (iPS) cells, with measurements taken at 50.33 hours after chemical dosing in a microplate: 96-well plate.CCTE_Mundy_HCI_iCellGABA_NOG_NeuronCount is one of four components of the CCTE_Mundy_HCI_iCellGABA_NOG assay. It measures cell viability related to number of neurons using High Content Imaging of fluorescently labelled markers.Data from the assay component CCTE_Mundy_HCI_iCellGABA_NOG_NeuronCount was analyzed at the endpoint CCTE_Mundy_HCI_iCellGABA_NOG_NeuronCount in the positive analysis fitting direction relative to DMSO as the negative control and baseline of activity. Using a type of viability reporter, loss-of-signal activity can be used to understand developmental effects.\nExposure starts 2 hours post-plating by adding 10 ul of the working solution to 90 ul of media in the wells for a 1/10 dilution. Forty-eight hours after chemical treatment cells are fixed by direct addition of 100 ul of warm (37C) Dulbecco's phosphate buffered saline (DPBS) fixative solution containing 8% paraformaldehyde, 8% sucrose, and 0.1% of 3 mg/ml Hoechst 33342 into each well. Primary antibodies are prepared by dilution in Immunocytochemical Staining Buffer (ISB), 10X Dulbecco's PBS, 0.1% Saponin, 5% Bovine Serum Albumin, 0.5% NaN3 (Sodium Azide) and betaIII-tubulin (rabbit anti-betaIII-tubulin, 1:800) followed by Alexa Fluor-488 secondary (1:500) to label neuronal cell bodies and neurites. A Cellomics ArrayScan VTi HCS Reader is used for automated image acquisition and analysis of neurite outgrowth.", "values": [
      {"compound": "CCOP(=S)(OCC)SCSC(C)(C)C", "AC50": "9.92 µM (active)"},
      {"compound": "CCOP(=O)(OCC)Oc1nc(Cl)c(Cl)cc1Cl", "outcome": "inactive"},
      {"compound": "COP(=O)(OC)O/C(C)=C/C(=O)N(C)C", "outcome": "inactive"},
      {"compound": "CCCCSP(=O)(SCCCC)SCCCC", "AC50": "9.92 µM (active)"},
      {"compound": "CCOP(=O)(SC(C)CC)N1CCSC1=O", "note": "(stereo unspecified)", "outcome": "inactive"},
      {"compound": "CCOP(=S)(OCC)OC(Cl)C(Cl)(Cl)Cl", "note": "(stereo unspecified)", "AC50": "9.92 µM (active)"},
      {"compound": "CCOP(=S)(Oc1cnc(C(C)(C)C)nc1)OC(C)C", "note": "(stereo unspecified)", "outcome": "inactive"},
      {"compound": "CCCSP(=O)(OCC)Oc1ccc(Br)cc1Cl", "note": "(stereo unspecified)", "outcome": "inactive"},
      {"compound": "COP(=S)(OC)SCN1C(=O)c2ccccc2C1=O", "AC50": "9.92 µM (active)"},
      {"compound": "CCOP(=S)(OCC)Oc1ccc2c(C)c(Cl)c(=O)oc2c1", "AC50": "23.4 µM (active)"},
      {"compound": "CCOC(=O)CC(SP(=S)(OC)OC)C(=O)OCC", "note": "(stereo unspecified)", "AC50": "50 µM (active)"},
      {"compound": "CCOP(=O)(OCC)Oc1cc(C)nc(C(C)C)n1", "outcome": "inactive"},
      {"compound": "CCOC(=O)CC(SP(=O)(OC)OC)C(=O)OCC", "note": "(stereo unspecified)", "outcome": "inactive"},
      {"compound": "CCOP(=S)(OCC)Oc1cc(C)nc(C(C)C)n1", "outcome": "inactive"},
      {"compound": "CCCSP(=O)(OCC)SCCC", "outcome": "inactive"},
      {"compound": "COP(=O)(OC)O/C(=C\\Cl)c1cc(Cl)c(Cl)cc1Cl", "outcome": "inactive"},
      {"compound": "COP(=O)(OC)OC(Br)C(Cl)(Cl)Br", "note": "(stereo unspecified)", "AC50": "9.92 µM (active)"},
      {"compound": "CCN(CC)c1nc(C)cc(OP(=S)(OC)OC)n1", "AC50": "19.1 µM (active)"},
      {"compound": "CNC(=O)CSP(=S)(OC)OC", "outcome": "inactive"},
      {"compound": "CCOP(=S)(OCC)SCSCC", "AC50": "0.316 µM (active)"},
      {"compound": "COP(=O)(NC(C)=O)SC", "note": "(stereo unspecified)", "outcome": "inactive"},
      {"compound": "COP(N)(=O)SC", "note": "(stereo unspecified)", "outcome": "inactive"},
      {"compound": "CNC(=O)CSP(=O)(OC)OC", "AC50": "18.9 µM (active)"},
      {"compound": "COP(=O)(OC)OC=C(Cl)Cl", "outcome": "inactive"},
      {"compound": "CCOP(=S)(OCC)Oc1nc(Cl)c(Cl)cc1Cl", "AC50": "9.92 µM (active)"},
      {"compound": "COP(=O)(OC)C(O)C(Cl)(Cl)Cl", "note": "(stereo unspecified)", "AC50": "0.205 µM (active)"}
    ]}
  ]
}
